# NPC1 promoter act: qHTS Assay for NPC1 Promoter Activators | Potency, µM (titrated, usually from 9.22 µM), inactives show at the top dose activation, actives largely listed as activators | AID 485313, 2010 | Huh7 NPC1 promoter luciferase reporter, 24 h | hit rate 2.4% among 320,000; further: % of control where 0% means no effect; nearly all actives have a fitted effect of over 60% in size
#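 In 1536-well qHTS, Huh7 cells harboring an NPC1 promoter–luciferase construct received compound for 24 h; activation was quantified by luminescence following luciferase reagent addition.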
# SMN2 splice up: qHTS Assay for Enhancers of SMN2 Splice Variant Expression. HEK293 SMN2-luciferase splicing reporter, luminescence, 30-36 h. Potency, µM (titrated, usually from 46.1 µM), inactives show at the top dose activity change, positive = activation, usual class: activators. hit rate 2.8% among 210,000. AID 1458, 2008; further: % of control where 0% means no effect; nearly all actives have a fitted effect of over 55% in size
#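 HEK293 cells carry an SMN2 minigene-luciferase reporter in which exon 7 inclusion puts luciferase in frame. Cells were seeded at 2000 cells/well, attached for 10-12 hours, then exposed to compounds for 30-36 hours at 37C before ONE-Glo luminescence.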
# ELG1 genotox: qHTS screen for small molecules that induce genotoxicity in human embryonic kidney (HEK293T) cells expressing luciferase-tagged ELG1; HEK293T ELG1-luciferase reporter, luminescence, 16 h; Potency, µM (doses to about 46 µM), for inactives: top-dose activity change, positive = activation, usual class: activators; hit rate 1.3% among 330,000; further: % of control where 0% means no effect; nearly all actives have a fitted effect of over 60% in size
#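 After overnight (16 hr) compound treatment at 37 °C, ELG1-luciferase HEK293T cells were lysed with ONE-Glo; luminescence quantified 30 min later at room temperature.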
# Luc counter: Counterscreen for Luciferase (Kinase-Glo TM) Inhibition; hit rate 0.28% among 200,000; Luciferin 4-monooxygenase (Photuris pensylvanica), Q27757; Kinase-Glo luciferase, ATP luminescence, 8 min; Potency, µM (top dose mostly 38.3 µM), for inactives: top-dose activity change, negative = inhibition, usual class: inhibitors; further: on the % scale 0 is the no-effect control and ±100 the full control effect; nearly all actives have a fitted effect of over 60% in size
#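 Inhibition of Kinase-Glo luciferase light generation was assessed at 10 uM ATP in pH 7.2 imidazole buffer, with luminescence measured after eight minutes at ambient temperature.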
# Rab9 prom act: qHTS Assay for Rab9 Promoter Activators; Huh7 Rab9 promoter-luciferase reporter, luminescence, 24 h; Potency, µM (series often up to 9.22 µM), without a hit: at the top dose activation, negative = inhibition, actives largely listed as activators; hit rate 2.8% among 320,000; further: % of control where 0% means no effect; nearly all actives have a fitted effect of over 60% in size
#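 Huh7 reporter line, Rab9 promoter upstream of luciferase. Compound exposure 24 h at 37 °C in reduced-serum medium with 10% FBS. Read-out: luminescence.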
# FLuc modulator: qHTS profiling assay for firefly luciferase inhibitor/activator using purifed enzyme and Km concentrations of substrates (counterscreen for miR-21 project); hit rate 6.9% among 360,000; Luciferin 4-monooxygenase (Photinus pyralis), P08659; Potency, µM (top dose mostly 57.5 µM), for the others: top-dose activity change, negative = inhibition, actives largely listed as inhibitors; purified FLuc, Km substrates, luminescence inhibition;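 further: plate controls were vehicle for no effect and reference inhibitor for full effect; nearly all actives have a fitted effect of over 55% in size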
# Target sequence (P08659 whole entry, looked up): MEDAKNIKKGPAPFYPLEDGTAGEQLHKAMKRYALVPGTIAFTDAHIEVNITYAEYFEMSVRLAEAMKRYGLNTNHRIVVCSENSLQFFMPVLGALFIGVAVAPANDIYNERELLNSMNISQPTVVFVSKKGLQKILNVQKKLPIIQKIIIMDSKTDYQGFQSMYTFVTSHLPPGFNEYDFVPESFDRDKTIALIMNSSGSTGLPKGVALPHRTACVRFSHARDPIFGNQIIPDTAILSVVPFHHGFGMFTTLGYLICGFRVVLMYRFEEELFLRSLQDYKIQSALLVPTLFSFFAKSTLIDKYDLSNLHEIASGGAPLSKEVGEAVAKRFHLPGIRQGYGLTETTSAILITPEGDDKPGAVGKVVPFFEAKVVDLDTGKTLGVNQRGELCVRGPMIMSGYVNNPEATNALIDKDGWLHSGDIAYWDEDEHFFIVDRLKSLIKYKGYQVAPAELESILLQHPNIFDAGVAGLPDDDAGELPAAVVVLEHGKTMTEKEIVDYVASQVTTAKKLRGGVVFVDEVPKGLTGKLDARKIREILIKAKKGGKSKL
#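 Purified P. pyralis luciferase, 10 nM final, with Km-level 10 uM D-luciferin and 10 uM ATP in 50 mM Tris acetate pH 7.5, 10 mM Mg acetate, 0.01% Tween-20, 0.05% BSA; 6-point qHTS titration about 60 µM downward; luminescence read.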
# Starred values were filed as active, the others as inactive; ? = inconclusive; nt = no result given; [ ] = another dose, or the depositor's remark. Rows were chosen to be rich in hits. Some 7.4% of all compounds tested hit in one or more screens of this group. The call rests on the fitted dose curve; in most records, active means well fitted curve in the direction sought with a large enough effect; inconclusive means small, poorly fitted or top-dose-only effect, or another doubt; inactive means no such curve, though single readings can be large; an effect the other way counts as inactive or inconclusive. Potency means the concentration at half of the fitted maximal effect.
SMILES,NPC1 promoter act,SMN2 splice up,ELG1 genotox,Luc counter,Rab9 prom act,FLuc modulator
N#C/C(=C\c1ccc(F)cc1F)S(=O)(=O)c1ccccn1,5%,nt,3%,nt,1%,2%
CC1=NN(C(N)=S)C(=O)C1N=Nc1ccc(Cl)cc1Cl (stereo not drawn),3.2µM*,nt,?,nt,4.5µM*,24µM*
Cc1ccccc1OCCOc1cccc(/C=N/NC(=O)Cc2nnc(N)s2)c1,1.6µM*,5µM*,-1%,1%,0.45µM*,?
COC(=O)c1ccc(OCC(=O)c2ccc(O)cc2O)cc1,?,-7%,10%,-6%,4%,6.7µM*
COc1ccc(-n2ccc3ccccc32)cc1,-7%,nt,0%,nt,-2%[1.84 µM],24µM*
O=C(Nc1nc(=O)c2ccccc2s1)c1ccc(F)cc1,?,14µM*,?,-3%,3.2µM*,2.1µM*
CCOc1ccc(-n2nc(CO)c(C(=O)NCc3ccc(Cl)cc3)n2)cc1,nt,-7%,nt,nt,nt,-7%
CC(C)c1ccc2oc(-c3ccc(NC(=O)c4cccc(Br)c4)cc3)nc2c1,nt,-14%,nt,nt,nt,-12%
COc1ccc(C(=O)N(Cc2ccccc2)c2cccc(C)c2)cc1,?,nt,15µM*,nt,?,-1%
CCOC(=O)CN1C(=O)N[C@@H](CCc2ccccc2)[C@H](C(C)=O)[C@H]1C,nt,2%[9.22 µM],nt,-4%[7.66 µM],nt,nt
OCCNCc1ccc(OCc2ccc(Cl)cc2Cl)cc1,12%,-9%,?,2%,18%,15µM*
O=S(=O)(Nc1ccc(N2CCOCC2)cc1)c1cc(Cl)ccc1Cl,-2%,nt,6%,nt,-6%,-1%
COc1cccc(-c2nnn(CC(=O)N3CCCCC3)n2)c1,12%,nt,12%,nt,30%,-19%
COCCC(=O)N1CCC(Oc2ccc(C(=O)N3CCCCC3CCO)cc2)CC1 (stereo not drawn),1%,nt,1%,nt,1%,4%
CN(C)S(=O)(=O)c1cccc(C(=O)N=C2N=C3C=CC(Cl)=CN3Cc3ccccc32)c1,2.5µM*,nt,?,nt,3.5µM*,17µM*
CCN(CC(=O)Nc1ccc(NC(C)=O)cc1)C(=O)/C=C/c1ccc(C)o1,-1%,nt,3%,nt,-1%,-1%
CC1CCN(C(=O)c2cc3ccccc3c(=O)o2)CC1,15%,25%,9%,-1%,1%,?
CC(C)Oc1ccc(C(=O)Nc2nnc(SCC(=O)N3CCOCC3)s2)cc1,?,1.4µM*,?,0%,0.4µM*,0.06µM*
Cc1ccc(NC(=O)Cn2c(=O)n(CCCCC(=O)NCCc3ccc(Cl)cc3)c(=O)c3ccccc32)cc1,nt,-4%,nt,nt,nt,1%
Cc1cc(Cl)ccc1OCCCC(=O)NN,0%,2%,-1%,0%,0%,3%
CC(C)(C)CN1CCN(Cc2cccnc2)CC1CCO (stereo not drawn),-1%,nt,0%,nt,1%,-1%
COc1ccc(C(=O)N/N=C/c2c(CO)cnc(C)c2O)cc1,1%,-73%,-10%,-2%,0%,21µM*
Clc1ccc(/C=C/c2nc3ccccc3[nH]2)cc1,0.1µM*,0.79µM*,0.58µM*,13µM*,0.2µM*,0.076µM*
COc1ccc(Nc2cc(C)c3c(O)cccc3n2)cc1,7%,nt,4%,nt,20%,21µM*
CCn1cc(CNC(=O)c2cc(-c3ccc(C)c(C)c3)nc3ccccc23)c(C)n1,nt,12%,nt,nt,nt,2.4µM*
CCc1ccccc1NC(=O)c1cc2c(Cl)nc3ccccc3c2s1,nt,-8%,nt,nt,nt,6%
CCc1nnc(NS(=O)(=O)c2ccc(NC(=O)c3ccc(Cl)cc3)cc2)s1,-1%,-12%,-6%,3%,-1%,19µM*

# Source: PubChem
